Source: PubChem BioAssay (National Center for Advancing Translational Sciences (NCATS))
HCMV antiviral – blocks human cytomegalovirus replication | HFF cells, HCMV-luciferase reporter, 72 h; stronger effect = lower value | activity change, negative = inhibition, % at 57.5 µM | 410,000 compounds, 4.5% hits | AID 1259415; in the data active means activity change below about -60%; inconclusive means no clear call, values can overlap the other calls; inactive means above about -39%; further: on the % scale 0 is the no-effect control and ±100 the full control effect
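Steps: HFFs plated, 16 h 37C; compounds added; HCMV-luciferase added to MOI 1 PFU/cell; 72 h 37C; OneGlo reagent, 5 min room temperature; luminescence read, normalized to controls.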
HCV inhibitor – HCV inhibition | Huh7.5.1 HCVcc-Cre infection, luciferase reporter, 44 h | Potency, µM (series often up to 41.8 µM), without a hit: at the highest dose activity change, negative = inhibition, actives largely listed as inhibitors | 340,000 compounds, 3.4% hits | AID 651820; further: potency means the concentration at half of the fitted maximal effect; on the % scale 0 is the no-effect control and ±100 the full control effect
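Whole-lifecycle infectious HCVcc-Cre system; cells 1,000/well, compound then virus (~0.5 moi) added 4 h after plating, 44 h culture. Luciferase read 15 sec following 15 min substrate incubation, room temp.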
Pf growth 96h – P. falciparum growth inhibition at 96 hours | AID 504834 | Potency, µM (titrated, usually from 28.7 µM), for inactives: top-dose activity change, negative = inhibition, actives largely listed as inhibitors | P. falciparum luciferase reporter growth, 96 h | 320,000 compounds, 6.9% hits; further: potency means the concentration at half of the fitted maximal effect; on the % scale 0 is the no-effect control and ±100 the full control effect
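Luminescence readout: decreased luciferase signal marks inhibited growth of reporter-expressing P. falciparum in infected red cells (2% hematocrit, 0.05% parasitemia final), exposed to compound two generations (96 h, 37 C, 5% CO2).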
Shiga toxin inh – Shiga toxin inhibition; inhibition, % at 38.7 µM; 290,000 compounds, 9.2% hits; Vero cells, Shiga toxin protein synthesis inhibition reporter; in the data active means inhibition mostly above about 28%, no sharp cut-off; inactive means mostly below about 43%; further: 0% is about no effect
Pf growth 48h – P. falciparum growth inhibition at 48 hours (one generation). P. falciparum luciferase growth in erythrocytes, 48 h. Potency, µM (series often up to 28.7 µM), for inactives: top-dose activity change, negative = inhibition, actives largely listed as inhibitors. 310,000 compounds, 5.9% hits. AID 504832; further: potency means the concentration at half of the fitted maximal effect; on the % scale 0 is the no-effect control and ±100 the full control effect
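Here the parasites carry a stable luciferase gene and grow inside erythrocytes in Albumax-based RPMI medium with compound for one erythrocytic cycle. Activity is scored as loss of luminescent signal.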
CHX counter – affects cycloheximide protein synthesis inhibition readout, counter-screen; cell reporter, cycloheximide protein synthesis inhibition counterscreen; max response, %; 300,000 compounds, 12% hits; in the data active means max response mostly above about 13%, no sharp cut-off; inactive means mostly below about 14%; further: read at 38.3 µM for the half of the compounds with a filed dose; 0% is about no effect
Active calls of the source: *; i = inactive; ? = inconclusive; . = no result given; [ ] = dose if it differs, or a comment. This is a sample that favours compounds with a hit; in the whole collection about 21% have one here. Unless noted, the call rests on the fitted dose curve; in most records, active means well fitted inhibition curve with a large enough effect; inconclusive means small, poorly fitted or top-dose-only effect, or another doubt; inactive means no such curve, though single readings can be large or run the other way.

SMILES | HCMV antiviral | HCV inhibitor | Pf growth 96h | Shiga toxin inh | Pf growth 48h | CHX counter
O=S(=O)(NC1CC1)c1ccccc1 | 34.3 | 13.9% | ? | -10.3 | 5.2% | -1.7
CCOC(=O)c1ccccc1NC(=O)N(Cc1ccc(C)cc1)Cc1cccn1-c1nnc(N2CCCC2=O)s1 | 56.6 | . | . | . | . | .
CCCOC(=O)Nc1ccc(C(N)=O)cc1 | 9.7 | -4.0% | -2.6% | 19.2 | 58.6% | 24.3*
COC(=O)C1=C(C)NC(=S)NC1c1ccc(OCC(=O)N2CCCCC2)c(OC)c1 (stereo unspecified) | -62.8* | 15.8% | 11.6% | -34.7 | ? | 1.2
Cc1ccc(NC(=O)N2CCc3ccccc32)cc1 | 123.6 | ? | i | 20.4 | 406.5% | 20.8*
CCOc1ccc(-c2nc(N)ncc2Oc2ccccc2Br)c(O)c1 | -36.3 | ? | 3.29µM* | 13.0 | . | 8.2
Cc1ccccc1C(=O)Nc1nc(-c2cccnc2)cs1 | -26.6 | 3.7% | -26.7% | 28.1 | -3.6% | 19.5*
Cc1ccc(S(=O)(=O)N2CCC(=O)N(C(COCc3ccc(Cl)c(Cl)c3)Cc3ccccc3)CC2)cc1 (stereo unspecified) | . | 9.1% | ? | -11.9 | 9.28µM* | -2.6
O=C(COc1ccc(Cl)cc1)NC1=NN(c2ccccc2)C(=O)C1 | -19.6 | 11.4% | 8.28µM* | -3.7 | 7.8% | -3.6
Cc1cc(-c2ccc(C(C)C)c(S(=O)(=O)NCc3ccco3)c2)on1 | 0.0 | ? | ? | 33.9* | -19.1% | 30.1*
COc1cc(-c2nc(SCC(=O)Nc3ccc(C)cc3)c(-c3ccc(F)cc3)[nH]2)cc(OC)c1OC | -61.2* | . | . | . | . | .
Cc1ccccc1C(=O)Nc1ccc2nc3n(c(=O)c2c1)CCCC3 | -37.7 | -8.3% | -21.3% | 6.7 | 0.0% | 12.0
O=C1OC(N2CCN(C/C=C/c3ccccc3)CC2)c2ccccc21 (stereo unspecified) | 2.5 | -21.6% | 80.0% | -10.7 | ? | 0.1
CCc1ccc(NC(=O)CN2CCN(Cc3ccccc3)S2(=O)=O)cc1 | 21.8 | . | . | . | . | .
CNC(=O)C1CCC(Cn2c(=O)c3sccc3n(CC(=O)NCc3ccccc3)c2=O)CC1 (stereo unspecified) | 41.3 | . | . | . | . | .
CCC(C)Sc1ccc([C@@H]2[C@@H]3C(=O)N(C)C(=O)[C@@H]3[C@]3(C(=O)OC)CCCCN23)cc1OC (stereo partly specified) | 69.6 | -5.3% | ? | . | ? | .
Oc1ccccc1/C=N/Nc1cccc2cccnc12 | 225.7 | ? | 37.4% | 101.0* | 166.2% | 29.6*
Cc1cccc(OCC(=O)Nc2cc(NC(=O)COc3cccc(C)c3)cc(C(=O)O)c2)c1 | -9.6 | ? | ? | -7.5 | 0.7% | -1.4
CC(OC(=O)CNC(=O)c1ccc2ccccc2c1)C(=O)NC1CCCCC1C (stereo unspecified) | 96.1 | 10.1% | 79.7% | -9.3 | 36.6% | -1.8
CCCCCCCOC(=O)c1ccc(OC(=O)c2cccnc2)cc1 | 5.6 | 13.2% | -7.3% | 53.4 | . | 16.4*
CCCCc1c(-c2ccccc2OC)ncn1CCc1ccc(Cl)cc1 | -11.8 | . | . | . | . | .
O=C(CCCCCn1c(=O)c2sccc2n(Cc2ccc(Cl)cc2)c1=O)NCc1ccc2c(c1)OCO2 | -18.5 | . | . | . | . | .
O=C(Nc1cc(C(F)(F)F)ccc1N1CCOCC1)c1ccc(Cl)nc1 | -9.5 | ? | . | -18.2 | 9.28µM* | -2.2
CC1(C)CC(N2CCN(CCO)CC2)=CC(=S)N1 | 11.6 | 22.2% | -7.6% | -2.2 | 0.0% | -4.9
COc1ccc(C)cc1NC(=O)NCc1ccco1 | 3.0 | -13.0% | ? | -2.6 | -10.3% | 1.9
CCCCOC(=O)c1ccc(NC(=O)/C=C/c2cccs2)cc1 | 48.3 | 1.6% | -11.9% | 52.7* | 19.5% | 40.7*
C=CCn1c(C)cc(C(=O)Cn2ncc(Cl)c(Cl)c2=O)c1C | -98.4* | 12.6µM* | 9.2% | 72.8* | 2.6% | 41.7*
C=C(C)c1cccc(C(C)(C)NC(=O)Nc2ccc(C)cn2)c1 | -38.7 | 8.91µM* | ? | 63.5* | 29.9% | 21.2*
Cc1ccc(OCC(=O)NC2CCS(=O)(=O)C2)c(C)c1 (stereo unspecified) | -27.5 | 4.2% | 5.86µM* | -13.8 | 8.3% | 5.4
